NS1 inh: inhibitors of influenza NS1 protein function | 270,000 compounds, 0.4% hits | Potency, µM (series often up to 46.1 µM), for the others: at the top dose activity, positive = more growth | AID 2326; calls by dose curve; also: potency is read from the fitted curve at half-maximal effect; actives are rising curves; nearly all actives have a fitted effect of over 50% in size
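Growth recovery, yeast-based: influenza A NS1 expressed in S. cerevisiae causes slow growth, and suppressors are detected by OD600. The parent strain without NS1 is used as positive control.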
Shiga inhibitor: Shiga toxin inhibition. inhibition, % at 38.7 µM. Vero cells, Shiga toxin protein synthesis inhibition reporter. 290,000 compounds, 9.2% hits; in the data active = inhibition mostly above about 28%, no sharp cut-off; inactive = mostly below about 43%; also: 0% is about no effect
Pf growth 48h: inhibits P. falciparum growth in the first generation, 48 h. 310,000 compounds, 5.9% hits. Potency, µM (highest dose often 28.7 µM), for the others: at the top dose activity change, negative = inhibition, usual class: inhibitors. P. falciparum luciferase growth in erythrocytes, 48 h; also: potency is read from the fitted curve at half-maximal effect; % is scaled to controls: 0 for no effect and ±100 for the full control effect
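Firefly luciferase activity from engineered P. falciparum reports growth; inhibitors lower the luminescent signal. Cultures contained 2% hematocrit erythrocytes at 0.1% final parasitemia.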
Pf growth 96h: P. falciparum growth inhibition at 96 hours | P. falciparum luciferase reporter growth, 96 h | Potency, µM (top dose mostly 28.7 µM), without a hit: top-dose activity change, negative = inhibition, hits mostly inhibitors | 320,000 compounds, 6.9% hits | AID 504834; also: potency is read from the fitted curve at half-maximal effect; % is scaled to controls: 0 for no effect and ±100 for the full control effect
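Cell-based qHTS: luciferase-tagged P. falciparum in erythrocytes (2% hematocrit, 0.05% parasitemia final) incubated with compounds for 96 hours, 37 C, 5% CO2; luciferase detection reagent then added and luminescence measured.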
Cycloheximide cs: counter-screen for Shiga toxin inhibitors: cycloheximide protein synthesis inhibition; cell reporter, cycloheximide protein synthesis inhibition counterscreen; max response, %; 300,000 compounds, 12% hits; AID 2314; in the data active = max response mostly above about 13%, no sharp cut-off; inactive = mostly below about 14%; also: read at 38.3 µM for the half of the compounds with a filed dose; 0% is about no effect
FBPA Giardia inh: inhibitors of Giardia lamblia fructose-1,6-bisphosphate aldolase; purified Giardia FBPA; Potency, µM (highest dose often 59.6 µM), for the others: at the highest dose activity, negative = inhibition, usual class: inhibitors; 290,000 compounds, 0.71% hits; also: potency is read from the fitted curve at half-maximal effect; % is scaled to controls: 0 for no effect and ±100 for the full control effect; nearly all actives have a fitted effect of over 55% in size
Target sequence (A8B2U2 whole entry, looked up): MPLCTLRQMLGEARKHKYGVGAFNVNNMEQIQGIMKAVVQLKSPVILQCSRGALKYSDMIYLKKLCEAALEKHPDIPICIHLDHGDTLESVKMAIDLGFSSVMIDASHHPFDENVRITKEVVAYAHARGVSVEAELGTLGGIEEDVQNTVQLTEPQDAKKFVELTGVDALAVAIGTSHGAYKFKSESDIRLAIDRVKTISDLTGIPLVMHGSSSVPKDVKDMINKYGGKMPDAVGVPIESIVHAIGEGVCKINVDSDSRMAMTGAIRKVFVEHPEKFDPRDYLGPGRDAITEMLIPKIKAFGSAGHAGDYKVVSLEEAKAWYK
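40 nM FBPA preincubated 10 min at RT with compound (up to 57.5 uM final), then substrate plus GAPDH/TPI/NAD/arsenate coupling and diaphorase/resazurin added. Fluorescence read after 20 min at RT, 525/598 nm.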
Active calls of the source: *; i = inactive; ? = inconclusive; · = no result shown; [ ] = dose if it differs, or a comment. A selection: hits, their analogues and other compounds. The true share with any hit is near 21%. Unless noted, calls follow the shape of the dose curve; as a rule, active = well fitted curve in the direction sought with a large enough effect; inconclusive = small, poorly fitted or top-dose-only effect, or another doubt; inactive = no such curve, though single readings can be large; an effect the other way counts as inactive or inconclusive.

SMILES	NS1 inh	Shiga inhibitor	Pf growth 48h	Pf growth 96h	Cycloheximide cs	FBPA Giardia inh
COc1ccc(CC(=O)NNS(=O)(=O)c2ccccc2)cc1OC	0%	-15	14%	?	-2	-4%
CCn1c(SCc2nc3ccccc3nc2C)nnc1-c1cccs1	-20%	-3	10µM*	-4%	-2	7%
O=C(Nc1ccccc1NC(=O)c1ccc(F)cc1)c1ccc(F)cc1	7%	-3	-12%[0.00184 µM]	?	-4	6%
CCCC(=O)Nc1ccc(Nc2ccccc2)cc1	-20%	35*	22%	-16%	23*	-3%
O=C1CCCN1CCC(=O)N1CCCC(CO)(Cc2ccccc2)C1 (stereo not given)	-12%	74*	24%	?	55*	-1%
COC(=O)Cn1cc(C(=O)c2ccccc2F)c2ccccc21	-49%	1	7%	1.7µM*	-2	-7%
CSc1ccccc1NC(=O)C1CC(c2c(F)cccc2Cl)=NO1 (stereo not given)	-1%	42*	41%	-54%	30*	6%
CC(C)NC(=O)CSc1ncccc1-c1nc2ccccc2[nH]1	-14%	24	1%	-7%	13*	-8%
CCOC(=O)N1CCN(C(=O)COC(=O)c2ccccc2NCCO)CC1	·	·	0%	-5%	·	·
Cc1cccc(NC(=O)CSc2nnc(-c3cc(C)n(-c4ccccc4)c3C)o2)c1C	?	33*	-35%	?	25*	-3%
CCCn1c(-c2ccc[nH]c2=O)nc2ccccc21	3%	-3	24%	?	-1	-3%
CCOC(=O)c1c(C)n(C)c2ccc(O)c(CN3CCCCC3)c12	-6%	-24	?	·	-1	-22%
CCOc1cc(C(=O)Nc2cc(C(=O)OC)ccc2C)ccc1OCC(=O)N1CCOCC1	·	·	-16%	18%	·	·
Cc1sc(NC(=O)c2ccco2)c(CN2CCN(Cc3ccccc3)CC2)c1C	·	4	9.3µM*	?	7	-4%
COc1ccc(NC(=O)CN(C)S(=O)(=O)c2ccc3c(c2)CC(C)N3C(C)=O)c(OC)c1 (stereo not given)	5%	9	?	7.4µM*	2	3%
COC(=O)c1cc(C(=O)Nc2cc(C)on2)cc([N+](=O)[O-])c1	7%	·	18%	-2%	-2	0%
Cc1ccc(S(=O)(=O)N2CCCN(C(=O)c3cc4ccccc4[nH]3)CC2)cc1	-11%	81*	?	12µM*	54*	6%
Cc1[nH]c2ccccc2c1/C=C/C(=O)c1ccncc1	17%	19	?	?	8	1%
O=S(=O)(c1cnc[nH]1)N1CCc2ccccc21	7%	21	-12%	8.3µM*	-4	-4%
CCN(Cc1cc(=O)n2ccsc2n1)Cc1nc2cc(OC)c(OC)cc2c(=O)[nH]1	2%	24	81%	38%	-3	-8%
CC(C)(C)NC(=S)N/N=C/c1cc(Br)c(O)c(Br)c1	-40%	25	?	7.4µM*	11	16%
CNC(=S)N1CCN(c2c(F)cc3c(=O)c(C(=O)O)cn(C4CC4)c3c2OC)CC1C (stereo not given)	3%	-12	·	13µM*	-9	25%
Cc1ccc(OCCn2cc(Br)c(=O)[nH]c2=O)cc1	8%	4	-24%	9.3µM*	-1	7%
CCOC(=O)c1nnn(-c2nn3nnnc3c3ccccc23)c1C	-4%	31	0.93µM*	-29%	2	1%
CCN(CC)C(=O)CSc1ncccc1-c1nc2ccccc2[nH]1	2%	27	7%	7%	17*	-15%
N#Cc1ccc(C(=O)Nc2ccn(-c3ccccc3)n2)cc1	-13%	-1	?	?	-2	-2%
CC(Oc1ccc(Cl)cc1)c1ccnn1S(=O)(=O)c1ccc(Cl)cc1 (stereo not given)	-32%	22	?	5%	0	-5%
Cc1ccc(-c2cnc3cc(C)nn3c2)cc1	·	47	i	i	20	0%
O=C(CSCc1ccccc1)NCCc1ccc(F)cc1	-1%	30	?	-12%	17*	0%
CCOC(=O)c1c(C=O)c(C)n(Cc2ccc(C)cc2)c1C	-36%	26	·	?	4	4%

Source: PubChem (National Center for Advancing Translational Sciences (NCATS))
